The campaign covered roughly 310,000 compounds. About 14,000 (4.5%) showed an effect of 50% or more. The effect is printed as a negative number. The sample as a whole holds a higher share of strong results than the screen did.
Each compound was assayed against human ether-à-go-go-related gene (hERG) potassium channel (human, UniProt Q12809) (assay: primary screen, population patch clamp on CHO cells stably expressing hERG; higher = less effect of the substance).
Sequence of human ether-à-go-go-related gene (hERG) potassium channel (Q12809 whole entry, looked up): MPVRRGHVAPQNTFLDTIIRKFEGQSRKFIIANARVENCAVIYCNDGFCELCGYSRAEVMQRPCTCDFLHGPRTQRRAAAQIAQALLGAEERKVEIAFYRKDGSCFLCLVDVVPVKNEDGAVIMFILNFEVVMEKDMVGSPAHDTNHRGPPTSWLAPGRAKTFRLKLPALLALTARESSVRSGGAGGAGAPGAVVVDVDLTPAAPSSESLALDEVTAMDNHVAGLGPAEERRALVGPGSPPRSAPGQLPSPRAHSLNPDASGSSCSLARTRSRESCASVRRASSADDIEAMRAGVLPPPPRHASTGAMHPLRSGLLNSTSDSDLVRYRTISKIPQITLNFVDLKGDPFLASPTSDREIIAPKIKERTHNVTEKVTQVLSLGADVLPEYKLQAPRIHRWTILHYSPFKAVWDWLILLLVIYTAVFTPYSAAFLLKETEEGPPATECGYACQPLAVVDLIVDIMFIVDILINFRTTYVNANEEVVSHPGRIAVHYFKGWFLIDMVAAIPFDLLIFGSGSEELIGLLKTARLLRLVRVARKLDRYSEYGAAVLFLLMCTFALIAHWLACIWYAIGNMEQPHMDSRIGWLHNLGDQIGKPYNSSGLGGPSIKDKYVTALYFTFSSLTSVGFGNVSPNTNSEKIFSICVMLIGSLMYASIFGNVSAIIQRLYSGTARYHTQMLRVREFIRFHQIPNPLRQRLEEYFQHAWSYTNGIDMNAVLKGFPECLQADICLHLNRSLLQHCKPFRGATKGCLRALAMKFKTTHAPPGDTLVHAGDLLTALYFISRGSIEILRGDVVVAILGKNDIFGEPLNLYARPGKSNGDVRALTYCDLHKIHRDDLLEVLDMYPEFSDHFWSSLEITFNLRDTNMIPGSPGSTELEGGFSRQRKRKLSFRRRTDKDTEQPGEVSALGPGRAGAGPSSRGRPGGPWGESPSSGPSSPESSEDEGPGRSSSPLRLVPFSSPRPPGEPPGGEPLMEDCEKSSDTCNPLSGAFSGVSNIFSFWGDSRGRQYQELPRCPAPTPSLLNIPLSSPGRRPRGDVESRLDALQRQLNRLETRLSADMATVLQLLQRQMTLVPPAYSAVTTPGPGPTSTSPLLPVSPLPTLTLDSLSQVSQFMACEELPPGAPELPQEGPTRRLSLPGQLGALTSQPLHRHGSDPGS
With I.c1ccc2c(c1)nc(N1CCCCCC1)c1ccccc12 the “hERG current change (%, negative = inhibition) at 10uM” value was 0.834%.
Cc1cccc(NC(=S)NC2CC3CCC(C2)N3Cc2ccco2)c1 (centres unmarked) was tested, and the “hERG current change (%, negative = inhibition) at 10uM” value was -43.5%.
With Cn1nc(C(=O)NC2CCCCC2)c2c1-c1ccccc1SC2 the “hERG current change (%, negative = inhibition) at 10uM” value was -3.08%.
With CCN(CC)c1ccc(CNc2nnnn2C)cc1 the “hERG current change (%, negative = inhibition) at 10uM” value was 19.3%.
With O=C1CC2(CCN(C(=O)COc3ccccc3F)CC2)Oc2ccccc21 the “hERG current change (%, negative = inhibition) at 10uM” value was -49.1%.
With CCC(C)c1ccc(OCC(=O)O)cc1 (centres unmarked) the “hERG current change (%, negative = inhibition) at 10uM” value was 11.5%.
With O=[N+]([O-])c1ccc(CN2CCCCCC2)cc1 the “hERG current change (%, negative = inhibition) at 10uM” value was -32.8%.
For CCC(=O)N1N=C(c2ccc(Cl)cc2)CC1c1ccco1 (centres unmarked), the “hERG current change (%, negative = inhibition) at 10uM” value was 0.74%.
For CC(=O)N1CCN(Cc2nc3cc(NC(=O)c4ccccc4)ccc3n2C)CC1, the “hERG current change (%, negative = inhibition) at 10uM” value was 15.8%.
For Clc1ccc(Cl)c(OCCN2CCCC2)c1, the “hERG current change (%, negative = inhibition) at 10uM” value was -38.8%.
Cl.FC(F)(F)c1cccc(N2CCNCC2)c1 was tested, and the “hERG current change (%, negative = inhibition) at 10uM” value was -13.3%.
In the case of CCCCOc1ccc(C(C)(O)CCN2CCOCC2)cc1 (centres unmarked), the “hERG current change (%, negative = inhibition) at 10uM” value is reported as -2.97%.
For Cc1nc2ccccc2nc1CN1CCN(Cc2ccc(F)c(F)c2)C(CCO)C1 (centres unmarked), the “hERG current change (%, negative = inhibition) at 10uM” value was -40.4%.
With NC(=O)C1CCN(C(=O)CN(C2CCCCC2)S(=O)(=O)c2ccc(F)cc2)CC1 the “hERG current change (%, negative = inhibition) at 10uM” value was -13.4%.
CC(C)n1cc(CN2CCC(C(=O)Nc3cccc(-c4cccc(Cl)c4)c3)CC2)cn1 was tested, and the “hERG current change (%, negative = inhibition) at 10uM” value was -85.1%.
For CC1CCN(C(=O)c2[nH]cnc2C(=O)N2CCN(C(=O)OC(C)(C)C)CC2)CC1, the “hERG current change (%, negative = inhibition) at 10uM” value was 19%.
With CC(=O)N1CCN(c2ccccc2NC(=O)c2cccs2)CC1 the “hERG current change (%, negative = inhibition) at 10uM” value was -43.8%.
For Br.COc1ccc(C2=CSC3=NCCN23)cc1Br, the “hERG current change (%, negative = inhibition) at 10uM” value was -50.7%.
With COc1nc(NCCO)nc(Nc2ccc([N+](=O)[O-])cc2)n1 the “hERG current change (%, negative = inhibition) at 10uM” value was -40.2%.
With Cc1ccc(C(CNC(=O)c2ccc(Br)o2)N2CCN(C)CC2)cc1 (centres unmarked) the “hERG current change (%, negative = inhibition) at 10uM” value was -60.4%.
Cc1ccc2oc(=O)cc(CN3CCN(C/C=C/c4ccccc4)CC3)c2c1 was tested, and the “hERG current change (%, negative = inhibition) at 10uM” value was -76.9%.
With CCN1CCN(c2oc(-c3ccc(OC)cc3)nc2C#N)CC1 the “hERG current change (%, negative = inhibition) at 10uM” value was -45.6%.
With Cc1cccc(Cn2ccc(NC(=O)c3ccc4c(c3)OCO4)n2)c1 the “hERG current change (%, negative = inhibition) at 10uM” value was -34.3%.
CC(C)CCN(C(=O)c1ccc(N2CCCC2=O)cc1)c1c(N)n(Cc2ccccc2)c(=O)[nH]c1=O was tested, and the “hERG current change (%, negative = inhibition) at 10uM” value was 12.2%.
With Cc1ccc(-c2noc(CSc3ccccc3)n2)cc1 the “hERG current change (%, negative = inhibition) at 10uM” value was 10.2%.
For O=C(CN1CCN(S(=O)(=O)c2ccccc2)CC1)Nc1ccccc1Cl, the “hERG current change (%, negative = inhibition) at 10uM” value was -6.93%.
In the case of O=C(N/C(=C/c1ccc(Cl)cc1)C(=O)N1CCCC1)c1ccccc1, the “hERG current change (%, negative = inhibition) at 10uM” value is reported as -8.81%.
For O=C(CCC(=O)N1CCN(c2cccc(Cl)c2)CC1)N1CCN(c2ccccc2)CC1, the “hERG current change (%, negative = inhibition) at 10uM” value was -55.6%.
With CC(C)n1c(Nc2ccccc2)nc2ccccc21 the “hERG current change (%, negative = inhibition) at 10uM” value was -1.84%.
With O=C(Cn1c(=O)[nH]c2ccccc2c1=O)N1CCN(Cc2ccc3c(c2)OCO3)CC1 the “hERG current change (%, negative = inhibition) at 10uM” value was 0.172%.
In the case of CCOC(=O)C1(Cc2ccccc2)CCN(Cc2cccn2-c2nccs2)CC1, the “hERG current change (%, negative = inhibition) at 10uM” value is reported as -82%.
For Cc1ccc(-c2nnc(N(C)C(=O)C3CCCO3)s2)cn1 (centres unmarked), the “hERG current change (%, negative = inhibition) at 10uM” value was 6.74%.
In the case of CCOc1cccc2cc(C(=O)N3CCc4ccccc43)c(=O)oc12, the “hERG current change (%, negative = inhibition) at 10uM” value is reported as -2.43%.
For Cc1ccc2c(c1)C1CN(C)CCC1N2C(=O)c1ccco1 (centres unmarked), the “hERG current change (%, negative = inhibition) at 10uM” value was -7.26%.
CCS(=O)(=O)Nc1cccc(C2=NN(S(C)(=O)=O)C(c3ccccc3)C2)c1 (centres unmarked) was tested, and the “hERG current change (%, negative = inhibition) at 10uM” value was -14.6%.
With CCc1nnc(NC(=O)C2CCN(C(=O)c3ccco3)CC2)s1 the “hERG current change (%, negative = inhibition) at 10uM” value was -0.31%.
CC(=O)N(Cc1ccc(Br)cc1)c1cccc(C)c1C was tested, and the “hERG current change (%, negative = inhibition) at 10uM” value was 3.64%.
For COc1cc(C(=O)NCc2cccnc2)ccc1OCC(=O)Nc1cccc(C(F)(F)F)c1, the “hERG current change (%, negative = inhibition) at 10uM” value was 3.13%.
For CC(C)CCN(C(=O)Nc1ccc(Cl)cc1)C1CCN(C(C)C)CC1, the “hERG current change (%, negative = inhibition) at 10uM” value was -72.1%.
In the case of O=C(Nc1ccc(N2CCOCC2)c(Cl)c1)c1cc2ccccc2o1, the “hERG current change (%, negative = inhibition) at 10uM” value is reported as -36.1%.
With CC(CC(=O)O)CC(=O)Nc1cc([N+](=O)[O-])ccc1O (centres unmarked) the “hERG current change (%, negative = inhibition) at 10uM” value was -2.89%.
Cc1ccc(C2(CCNCc3ccco3)CCOC(C(C)C)C2)cc1 (centres unmarked) was tested, and the “hERG current change (%, negative = inhibition) at 10uM” value was -35.6%.
For CCOC(=O)c1c(CN2CCCCC2)oc2ccc(O)cc12.Cl, the “hERG current change (%, negative = inhibition) at 10uM” value was -54.3%.
With C#CC[N+]1(CC#Cc2ccc(C)cc2)CCCCC1.[Br-] the “hERG current change (%, negative = inhibition) at 10uM” value was 4.84%.
For Nc1c2c(nc3ccccc13)N(C1CCCCC1)CC2, the “hERG current change (%, negative = inhibition) at 10uM” value was -65.6%.
In the case of Cc1cc(C)n(-c2nc(SCCN(C)C)c3c4c(sc3n2)COC(C)(C)C4)n1, the “hERG current change (%, negative = inhibition) at 10uM” value is reported as -59.1%.
With COc1cc(C(=O)NC2CC(C)(C)CC(C)(C)C2)ccc1OC1CCN(C(C)=O)CC1 the “hERG current change (%, negative = inhibition) at 10uM” value was 6.2%.
CNC(=S)NNC(=O)Cc1ccc(O)cc1 was tested, and the “hERG current change (%, negative = inhibition) at 10uM” value was -3.23%.
For CCCCCCCN1CCN=C1N(C)C, the “hERG current change (%, negative = inhibition) at 10uM” value was -67.7%.
CC(C)(C)n1nc2c(c1NC(=O)COc1ccc(Cl)cc1)CS(=O)(=O)C2 was tested, and the “hERG current change (%, negative = inhibition) at 10uM” value was -46.5%.
With O=C(Nc1cccc(S(=O)(=O)N2CCOCC2)c1)C1CCCC1 the “hERG current change (%, negative = inhibition) at 10uM” value was -4.03%.
With CCOCc1[nH]c(=S)[nH]c(=O)c1Cc1ccc(OC(C)C)cc1 the “hERG current change (%, negative = inhibition) at 10uM” value was -58.8%.
In the case of c1ccc(-n2nnnc2Cc2nnnn2-c2ccccc2)cc1, the “hERG current change (%, negative = inhibition) at 10uM” value is reported as 50.3%.
In the case of CCN1CCN(c2oc(-c3ccc([N+](=O)[O-])cc3)nc2C#N)CC1, the “hERG current change (%, negative = inhibition) at 10uM” value is reported as -53.1%.
For Cc1ccccc1SCC(=O)OCC(=O)Nc1ccc(N(C)C)cc1, the “hERG current change (%, negative = inhibition) at 10uM” value was 10.4%.
COc1ccc(C(CC(=O)N2CCCCC2)c2c(OC)cc(OC)c3c(-c4ccccc4)cc(=O)oc23)cc1 (centres unmarked) was tested, and the “hERG current change (%, negative = inhibition) at 10uM” value was 0.849%.
In the case of CC(/C=C/c1ccccc1)=N/NC(=O)c1cnccn1, the “hERG current change (%, negative = inhibition) at 10uM” value is reported as 2.83%.
For Cc1ccc(C(=O)N/C(=C\c2cccs2)C(=O)NCCCN2CCOCC2)cc1, the “hERG current change (%, negative = inhibition) at 10uM” value was -61.4%.
For COc1cc(OC)c2c(-c3ccccc3)cc(=O)oc2c1C(CCN1CCCCC1)c1ccc(N(C)C)cc1 (centres unmarked), the “hERG current change (%, negative = inhibition) at 10uM” value was -25%.
For c1ccc2c(N3CCCCCC3)nc(-c3ccncc3)nc2c1, the “hERG current change (%, negative = inhibition) at 10uM” value was -34.5%.
For COc1cc2c(cc1OC)CN(CC(O)c1ccccc1)CC2 (centres unmarked), the “hERG current change (%, negative = inhibition) at 10uM” value was 14.4%.
CCOC(=O)N1CCN(C(=O)C2CCN(C(=O)c3cc4sccc4n3CC)CC2)CC1 was tested, and the “hERG current change (%, negative = inhibition) at 10uM” value was -28.8%.

From PMC4336329 (PLoS ONE, 2015)
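Also: peak tail current of the secondary pulse compared with the same well before compound.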
